Assay outcomes (PubChem)
tim23-1 inh = growth inhibitors of tim23-1 mutant yeast, primary screen, luminescence, uHTS; S. cerevisiae tim23-1 growth, BacTiter-Glo luminescence, 24 h; inhibition, % at 20 µM; actives 1.3% (n = 330,000); AID 463212, 2010;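 active means growth inhibition of the mutant yeast at or above 50%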;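 further: temperature-sensitive mutant grown at 25 °C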
tim10-1 inh = growth inhibitors of tim10-1 mutant yeast, primary screen, luminescence, uHTS; inhibition, % at 20 µM; S. cerevisiae tim10-1 ts strain growth, BacTiter-Glo, 24 h; AID 463190, 2010; actives 2.2% (n = 330,000);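 active means inhibition of at least 40%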;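 further: mutant grown at 25 °C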
NALP3 yeast inh = NALP3 inflammasome inhibitors in reconstituted yeast, primary screen, luminescence, uHTS; Yeast reconstituted NLRP3/ASC/caspase-1, beta-gal luminescence, 24 h; actives 0.39% (n = 330,000); inhibition, % at 10 µM; AID 2825, 2010;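 active means inhibition of 50% or more; inactive means inhibition below 50%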
PfHsp90 yeast 2 = growth inhibition of PfHsp90-expressing yeast, primary screen, antimalarial PfHsp90 inhibitor project, S. cerevisiae, BacTiter-Glo luminescence, single point, set 2 | AID 504621, 2011 | inhibition, % at 9.4 µM | BacTiter-Glo ATP, 48 h; yeast lacking PDR1 and PDR3 efflux regulators | actives 0.32% (n = 310,000);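 active means every replicate shows inhibition above about 80%, whatever the replicate mean, limit read from the data; inconclusive means mean inhibition reaches the set limit but some replicate falls short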
TIM10 inh = growth inhibitors of isogenic TIM10 control yeast, primary screen, counter-screen for tim10-1 yeast inhibitor project, luminescence, uHTS | inhibition, % at 10 µM | actives 1.4% (n = 330,000) | S. cerevisiae TIM10 strain growth, BacTiter-Glo luminescence, 24 h | AID 463195, 2010;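 active means inhibition of 40% or more at the single tested concentration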;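 further: wild-type TIM10 isogenic control strain grown at permissive 25 °C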
SKKanGAS inh = S. pyogenes SKKanGAS growth inhibitors in kanamycin, primary screen, streptokinase expression inhibitor project, SKKanGAS strain, BacTiter-Glo luminescence; AID 1662, 2009; 6 h; actives 1.3% (n = 300,000); inhibition, % at 7.5 µM;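 active means mean replicate score, as percent of positive control median, at least 50; inconclusive means mean below 50 but one replicate at or above 50; inactive means mean and every replicate below 50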;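 further: strain carries kanamycin resistance gene driven by streptokinase promoter and grows in 40 µg/ml kanamycin; loss of luminescence reflects streptokinase promoter inhibition or plain growth inhibition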
Each line names hits and unclear results; the compound was inactive in the other large screens. This is a sample that favours compounds with a hit; in the whole collection about 4.6% have one here.

COc1ccc(NC(=S)NNc2ccc([N+](=O)[O-])cc2S(=O)(=O)Nc2ccc(C)cc2C)cc1	SKKanGAS inh 64.5
Cc1cc(C(=O)Nc2ccccc2C(=O)O)ccc1NC(=O)COc1cccc(C)c1C	SKKanGAS inh 53.6
Cc1nc2c(-c3ccccc3)c[nH]n2c(=O)c1Cc1ccccc1	SKKanGAS inh 71
COc1ccccc1/C=C1\S/C(=N/NC(=O)c2cccc(Br)c2)NC1=O	SKKanGAS inh 81
CC(C)(C)C(=O)N1N=C(c2ccc(NS(C)(=O)=O)cc2)CC1c1cccs1 (configuration not stated)	SKKanGAS inh 50
COc1ccc(N2CCN(CCCNC(=O)C(=O)c3c(C)n(C)c4ccccc34)CC2)cc1	none
CCCN(CC1CC1)c1nc(C)nc(Nc2c(Cl)cc(Cl)cc2Cl)c1Cl	SKKanGAS inh 89.2
Cc1ccc(NC(=S)NC(=O)c2ccc(-c3ccc(Cl)cc3)o2)c(O)c1	SKKanGAS inh 68.4
Cc1cc(O)c(NC(=S)NC(=O)c2ccc(-c3ccc(Cl)cc3)o2)cc1C	SKKanGAS inh 92 (no result: PfHsp90 yeast 2)
N=C1S/C(=C\c2cn[nH]c2-c2ccc(F)cc2)C(=O)N1c1ccccc1F	SKKanGAS inh 60
Cc1ccc(S[C@@H](CCN2CC[C@H](C(C)(C)C)CCC2=O)c2ccccc2)cc1	SKKanGAS inh 76
Cc1ccc(NC(=O)c2cc(N3C(=O)C=CC3=O)ccc2N2CCOCC2)cc1Cl	PfHsp90 yeast 2 105, SKKanGAS inh 61 (no result: tim23-1 inh, tim10-1 inh, NALP3 yeast inh, TIM10 inh)
COc1cc(C2Nc3cccc4cccc(c34)N2)cc(OC)c1O	none (no result: SKKanGAS inh)
CC(=O)Nc1nc(SCC(=O)Nc2nnc(C)s2)[nH]c(=O)c1NC(=O)c1cccs1	none (no result: PfHsp90 yeast 2)
Cc1cc(OCC(=O)Nc2nnc(C3CC3)s2)ccc1[N+](=O)[O-]	none (no result: SKKanGAS inh)
CN1CCN(C(c2ccc(C(F)(F)F)cc2)c2ccc3cccnc3c2O)CC1 (configuration not stated)	SKKanGAS inh 86.9 (no result: PfHsp90 yeast 2)
COc1ccc(C(=O)N/N=C/c2ccc(OC)c(COc3ccc(F)cc3)c2)cc1	none
O=C(CN1C(=O)c2ccccc2C1=O)Nc1ccccc1N1CCOCC1	none
Fc1ccc(CSc2nnc(-c3cccnc3)n2Cc2ccco2)cc1	none (no result: PfHsp90 yeast 2)
CCOP(=O)(OCC)c1nc(-c2cccc3ccccc23)oc1NCc1ccc(OC)cc1	SKKanGAS inh 57
CCN(CC)CCCNc1nc(N)c([N+](=O)[O-])c(N2CCCCCC2)n1	SKKanGAS inh 65.9
COc1cc(C2C(c3ccccc3)C(c3cc(OC)cc(=O)o3)C2c2ccccc2)oc(=O)c1 (configuration not stated)	none (no result: tim23-1 inh, tim10-1 inh, NALP3 yeast inh, TIM10 inh, SKKanGAS inh)
Cc1cc(C(=O)N/N=C/c2cc(Cl)cc([N+](=O)[O-])c2O)c2ccccc2n1	SKKanGAS inh 114.4
Cc1ccc(NC(=O)c2ccc(NS(=O)(=O)/C=C/c3ccccc3)cc2)nc1	none
O=c1c2cc(N3CCOCC3)ccc2[nH]c(=S)n1CCc1ccccc1	SKKanGAS inh 83.5
O=C(Nc1ccc(Cl)cc1)N1CCN(c2ccc3nnc(-c4ccc(F)cc4)n3n2)CC1	SKKanGAS inh 63
CCOC(=O)C1CCN(C(=O)Cc2ccccc2OC)CC1	none
O=C(COc1cccnc1[N+](=O)[O-])NCc1cccs1	none
Cc1cn([C@H](C(=O)NCCCCCCCCCCC(=O)N2CCN(C(=O)OC(C)(C)C)CC2)[C@@H](C)O)nn1	none (no result: SKKanGAS inh)
N#Cc1c(Nc2ccccc2)sc(C(=O)c2ccccc2)c1N	none
Cc1nc(SCC2(C)CC2(Cl)Cl)n[nH]1 (configuration not stated)	none
C/C(=N\NC(=O)COc1ccc(C)cc1C(C)C)c1cc2ccccc2o1	SKKanGAS inh 57.4
O=C(NC(CO)(CO)CO)[C@@H]1CCCN1S(=O)(=O)c1cccc2cccnc12	none (no result: SKKanGAS inh)
O=C(O)c1cccc(NN=C2c3ccccc3-c3ccccc32)c1	PfHsp90 yeast 2 106 (no result: tim23-1 inh, tim10-1 inh, NALP3 yeast inh, TIM10 inh)
Cc1onc(-c2c(Cl)cccc2Cl)c1C(=O)NC1C(=O)N2C1SC(C)(C)C2C(=O)O (configuration not stated)	SKKanGAS inh 79
Cc1nc2ccc(NC(=O)c3ccc(Cl)c(NC(=O)c4cccs4)c3)cc2s1	none
CN(CCc1ccccn1)C(=O)Nc1ccc(Cl)cc1	none
CCc1nc(N)nc(N)c1-c1ccc(Cl)c(N=[N+]=[N-])c1	none (no result: tim23-1 inh, tim10-1 inh, NALP3 yeast inh, TIM10 inh, SKKanGAS inh)
O=C(O)c1cccc2c(-c3ccccc3)c(-c3ccccc3)[nH]c12	SKKanGAS inh 59
O=C(Nc1nnc(-c2ccc3c(c2)CCCC3)o1)c1ccccc1	SKKanGAS inh 93.7
C[C@H](CO)N1C[C@H](C)[C@@H](CN(C)C(=O)Nc2ccc3c(c2)OCO3)Oc2c(NC(=O)Nc3ccc4c(c3)OCO4)cccc2C1=O	none (no result: SKKanGAS inh)
Cc1cc(Oc2ccc(-c3ccccc3)cc2)nc(N2CCOCC2)n1	SKKanGAS inh 54
Cc1ccc(-n2c(O)c(/C=N/NC(=O)C3COc4ccccc4O3)c3ccccc3c2=O)cc1 (configuration not stated)	SKKanGAS inh 101
Oc1[nH]c2ccc(Br)cc2c1N=NC(=S)N1CCOCC1	SKKanGAS inh 89
Fc1cccc2sc(Nc3nnc(-c4ccco4)o3)nc12	SKKanGAS inh 71.6
CC(c1ccccc1)N1C(=O)c2ccc(C(=O)Nc3ccc(Br)cc3C(=O)O)cc2C1=O (configuration not stated)	SKKanGAS inh 53.2
N/C(=N\OC(=O)COc1cc(Cl)c(Cl)cc1Cl)c1ccccn1	none
CC(C)=CCOc1ccc([C@@H]2COc3c(ccc4c3C=CC(C)(C)O4)C2)c(O)c1	SKKanGAS inh 99.8 (no result: PfHsp90 yeast 2)
CCN1CCC2(CC1)Oc1c(OC)cccc1C1CC(c3cccnc3)=NN12 (configuration not stated)	none (no result: PfHsp90 yeast 2)
O=C(NCc1ccccc1Cl)c1ccncc1	none
O=C1c2ccccc2C(=O)N1c1ncc(Cc2ccc(Cl)cc2)s1	none (no result: tim23-1 inh, tim10-1 inh, NALP3 yeast inh, TIM10 inh, SKKanGAS inh)
COCCN1CN(S(=O)(=O)c2ccccc2)c2nc3ccccc3nc21	none
N#C/C(=C\c1ccc(/C=C(/C#N)c2nn(CCO)c(N)c2C#N)cc1)c1nn(CCO)c(N)c1C#N	SKKanGAS inh 67
O=C(COc1ccccc1)NC1C(=O)N2C(C(=O)O)=C(Cl)CSC12 (configuration not stated)	SKKanGAS inh 101.7
